Inconclusive results are not listed. A call without a number means that no potency is given here. Activity calls are given as the source filed them. Calls come from the whole dose curve; as a rule, active = well fitted inhibition curve with a large enough effect; inconclusive = small, poorly fitted or top-dose-only effect; inactive = flat fitted curve, though single readings scatter.
Experiment: P-glycoprotein substrates identified in KB-8-5-11 adenocarcinoma cell line, qHTS therapeutic library screen (AID 1346987); note: nearly all actives have a fitted effect of over 65% in size
Details: KB-8-5-11 (P-gp overexpressing) viability, CellTiter-Glo, 72 h; series mostly up to 44.5 µM
How it was run: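 Luminescence from CellTiter-Glo, read 5 min after addition, quantified survival of KB-8-5-11 (P-gp-overexpressing) cells exposed to compounds for 72 h. AC50 was derived from concentration-response curves.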
Potency is the fitted concentration of half-maximal effect.

SMILES | Potency | activity change, negative = cytotoxicity | outcome
COc1c2c(c(C)c3c1C(=O)OC3)OC1(C)CC(O)C34OC(OC)(CC(OC(C)=O)C3(C)C1C2)OC4(C)C (centres undefined) | inactive |  | 
COC(=O)CC1CC(c2ccc(O)cc2)=NO1 (centres undefined) | inactive |  | 
C[C@@]12C[C@]3(O)O[C@H](O1)[C@]1(COC(=O)c4ccccc4)[C@H]3C[C@@]12O[C@@H]1O[C@H](CO)[C@@H](O)[C@H](O)[C@H]1O | inactive |  | 
O=C(O)CC(=O)OC[C@H]1O[C@@H](Oc2ccc3c(c2)OC[C@H]2c4cc5c(cc4O[C@@H]32)OCO5)[C@H](O)[C@@H](O)[C@@H]1O | inactive |  | 
CC(=O)NC1=NN(C(C)=O)C(C)(c2ccccc2)S1 (centres undefined) | 5800 nM (active) |  | 
COc1ccc([C@@H]2OC[C@H]3[C@@H]2CO[C@@H]3c2ccc(OC3OC(CO)C(O)C(O)C3O)c(OC)c2)cc1OC (some centres undefined) | inactive |  | 
CC(C)c1nnc(-c2ccc(-c3ccccc3)nc2)n1-c1cccc2nonc12 | inactive |  | 
Nc1nc(Nc2ccc(S(N)(=O)=O)cc2)n(C(=S)Nc2c(F)cccc2F)n1 | 1160 nM (active) |  | 
CC(O)/C=C/C1C(C)C(O[C@@H]2O[C@H](CO)[C@@H](O)[C@H](O)[C@H]2O)C(O)CC1(C)C (some centres undefined) | inactive |  | 
C[C@@H]1O[C@@H](OC[C@H]2O[C@@H](Oc3cc(O)cc4c3C(=O)C(O)(Cc3ccc(O)cc3)O4)[C@H](O)[C@@H](O)[C@@H]2O)[C@H](O)[C@H](O)[C@H]1O (some centres undefined) | inactive |  | 
COc1cccc(-c2cc(NCc3ccc4c(c3)OCO4)nc(N)n2)c1 | 164 nM (active) |  | 
CC1(C)CC[C@]2(C(=O)O)[C@H](O)C[C@]3(C)C(=CCC4[C@@]5(C)CC[C@H](O[C@@H]6O[C@H](CO[C@@H]7OC[C@H](O)[C@H](O)[C@H]7O[C@@H]7OC[C@@H](O)[C@H](O)[C@H]7O)[C@@H](O)[C@H](O)[C@H]6O[C@@H]6O[C@H](CO)[C@@H](O)[C@H](O)[C@H]6O)C(C)(C)C5CC[C@]43C)[C@@H]2C1 (some centres undefined) |  | 6.47% [at 9.29 µM] (inactive) | 
COc1cc(C(=O)NC2CCN(C)CC2)ccc1Nc1ncc2c(n1)N(C1CCCC1)CC(F)(F)C(=O)N2C | 1160 nM (active) |  | 
C=C(CCC1=C(C)[C@H]2[C@H](CC3[C@@H]4CC=C5C[C@@H](O)C[C@@H](O)[C@]5(C)C4[C@H](O)C[C@@]32C)O1)CO[C@@H]1O[C@H](CO)[C@@H](O)[C@H](O)[C@H]1O (some centres undefined) | 1530 nM (active) |  | 
COc1ccc(-c2c(-c3cc(C(=O)O)ccn3)ncn2C)cc1 | inactive |  | 
COC(=O)c1ccnc(-c2cc(C(=O)NCCc3ccccc3)ccn2)c1 | inactive |  | 
COC(=O)C1=CO[C@@H](O[C@@H]2O[C@H](CO)[C@@H](O)[C@H](O)[C@H]2O)[C@@H]2[C@@](C)(O)[C@@H](OC(=O)/C=C/c3ccc(O)cc3)C[C@]12O | inactive |  | 
C[C@@H]1C(=O)O[C@H]2[C@H](O)C34[C@H]5C[C@@H](C(C)(C)C)C36[C@@H](OC(=O)[C@@H]6O)O[C@@]4(C(=O)O5)[C@@]12O (some centres undefined) | inactive |  | 
CCCC(=O)O[C@@H]1[C@@H]2[C@@H](OC(C)=O)[C@]3(C)C(=O)[C@H]4[C@@H](OC(C)=O)C(C)(C)C[C@H]4[C@]3(C)C(=O)[C@@]2(OC(C)=O)C[C@@H]1C | inactive |  | 
C[C@@H]1O[C@@H](O[C@@H]2[C@@H](O[C@@H]3O[C@@H](C)[C@H](O[C@@H]4OC[C@H](O)[C@H](O[C@@H]5OC[C@@H](O)[C@H](O)[C@H]5O)[C@H]4O)[C@@H](O[C@@H]4OC[C@](O)(CO)[C@H]4O)[C@H]3O)[C@H](OC(=O)[C@]34CCC(C)(C)C[C@H]3C3=CCC5[C@@]6(C)C[C@H](O)[C@H](O[C@@H]7O[C@H](CO[C@@H]8OC[C@H](O)[C@H](O)[C@H]8O)[C@@H](O)[C@H](O)[C@H]7O)C(C)(C)C6CC[C@@]5(C)[C@]3(C)C[C@H]4O)OC[C@H]2O)[C@H](O)[C@H](O)[C@H]1O (some centres undefined) |  |  | inactive [at 9.29 µM]

SMILES | Potency | activity change, negative = cytotoxicity | outcome
C=C[C@@](C)(O)CC/C=C(\C)C(=O)O[C@@H]1[C@@H]2O[C@]2(C)[C@H]2[C@H](O[C@@H]3O[C@H](CO)[C@@H](O)[C@H](O)[C@H]3O)OC=C[C@@]12O | inactive |  | 
CC1=CCC2C(C)(C)CCC[C@]2(C)[C@@]12CC[C@](C)(CC(=O)O)O2 (some centres undefined) | inactive |  | 
CON(C)C(=O)[C@H](O)[C@H](Cc1ccccc1)NC(=O)c1cc2cc(Cl)ccc2[nH]1 | inactive |  | 
O=[N+]([O-])c1cn2c(n1)OCC(OCc1ccc(OC(F)(F)F)cc1)C2 (centres undefined) | inactive |  | 
O=S(=O)(NCC1CC1)c1ccc(Nc2nccc(N3CCCc4cc(O)ccc43)n2)cc1 | 9200 nM (active) |  | 
Cc1c[nH]c2nccc(Oc3c(F)cc(Nc4cc(Cl)nc(N)n4)cc3F)c12 | 1300 nM (active) |  | 
C=CCC1=C[C@]2(OC)[C@H](C)[C@@H](c3ccc(O)c(OC)c3)O[C@]2(OC)CC1=O | inactive |  | 
CCOc1ccc(S(=O)(=O)n2c(C)nc3ccccc32)cc1 | inactive |  | 
OC[C@H]1O[C@@H](O[C@H]2[C@H](OCc3ccccc3)O[C@H](CO[C@@H]3OC[C@@H](O)[C@H](O)[C@H]3O)[C@@H](O)[C@@H]2O)[C@H](O)[C@@H](O)[C@@H]1O | inactive |  | 
C=C1CCC2C(C)(C(=O)OC)CCCC2(C)C1CCC(C)CC(=O)O (centres undefined) | inactive |  | 
COc1cc2ncnc(Nc3ccc(F)c(Cl)c3)c2cc1NC(=O)/C=C/CN1CCCCC1 | 10300 nM (active) |  | 
CC(/C=C/C1=CC2=CC(=O)C(C)(O)C(O)C2=CO1)=C\C(C)CCO (centres undefined) | inactive |  | 
CN(CCc1ccc(Nc2ncc(-c3cccnc3)s2)cc1)Cc1ccccc1 | inactive |  | 
CC1=CC(=O)C2(OC3OC(C)C(O)C(OC(=O)/C=C/c4ccccc4)C3O)C=COC(OC3OC(CO)C(O)C(O)C3O)C12 (centres undefined) | inactive |  | 
CCOC(=O)C(CCc1ccccc1)NC1CSC(c2cccs2)CN(CC(=O)O)C1=O (centres undefined) | inactive |  | 
CCC1=CC2CN(C1)Cc1c([nH]c3ccccc13)[C@@](C(=O)OC)(c1cc3c(cc1OC)N(C)[C@H]1[C@@](O)(C(=O)OC)[C@H](OC(C)=O)[C@]4(CC)C=CCN5CC[C@]31[C@@H]54)C2 (some centres undefined) | 7090 nM (active) |  | 
CC1OC(OCC2OC(OC3CCC4(C)C(CCC5(C)C4CC=C4C6CC(C)(C)CCC6(C(=O)OC6OC(CO)C(O)C(O)C6O)CCC45C)C3(C)CO)C(O)C(O)C2O)C(O)C(O)C1O (centres undefined) |  |  | inactive [at 9.29 µM]
C=C1CCCC2(C)CC3(OC)OC(=O)C(C)=C3CC12 (centres undefined) | inactive |  | 
C[C@@H]1O[C@@H](O[C@H]2[C@H](OC(=O)[C@]34CCC(C)(C)C[C@H]3C3=CCC5[C@@]6(C)C[C@H](O)[C@H](O[C@@H]7O[C@H](CO)[C@@H](O[C@H]8OC[C@](O)(CO)[C@H]8O)[C@H](O)[C@H]7O)[C@@](C)(CO)C6[C@H](O)C[C@@]5(C)[C@]3(C)C[C@H]4O)OC[C@H](O)[C@@H]2O)[C@H](O)[C@H](O)[C@H]1O[C@@H]1OC[C@@H](O)[C@H](O[C@@H]2OC[C@](O)(CO)[C@H]2O)[C@H]1O (some centres undefined) |  | 9.78% [at 9.29 µM] (inactive) | 

— PubChem BioAssay (NCATS)
